RORg inh – ROR gamma (mouse) transcription inhibition. Potency, µM (series often up to 53.6 µM), without a hit: at the top dose activity change, negative = inhibition, usual class: inhibitors. AID 2551. 5.4% of 310,000 active. P51450. Drosophila S2 Gal4-RORgamma UAS-luciferase reporter, 20 h; note: potency is the fitted concentration of half-maximal effect; nearly all actives have a fitted effect of over 60% in size
Target sequence (P51450 whole entry, looked up, the tested form may be a part): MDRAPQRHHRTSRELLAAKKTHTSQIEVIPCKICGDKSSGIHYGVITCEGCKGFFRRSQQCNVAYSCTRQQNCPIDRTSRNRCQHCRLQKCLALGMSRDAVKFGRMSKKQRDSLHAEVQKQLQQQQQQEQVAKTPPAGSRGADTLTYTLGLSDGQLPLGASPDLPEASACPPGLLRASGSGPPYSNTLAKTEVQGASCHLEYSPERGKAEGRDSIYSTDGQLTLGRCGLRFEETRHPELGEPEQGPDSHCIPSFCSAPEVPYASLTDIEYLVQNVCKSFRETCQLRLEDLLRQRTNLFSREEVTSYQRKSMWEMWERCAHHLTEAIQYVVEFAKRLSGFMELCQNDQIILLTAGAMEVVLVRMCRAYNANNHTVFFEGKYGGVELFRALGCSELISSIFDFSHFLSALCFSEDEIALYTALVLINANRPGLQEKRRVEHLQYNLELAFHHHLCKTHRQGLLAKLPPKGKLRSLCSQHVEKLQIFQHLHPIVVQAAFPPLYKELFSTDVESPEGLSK
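Stably transfected Drosophila Schneider cells are the test system, with ROR gamma fused to Gal4 and luciferase under UAS control; luminescence is read after 20 hr of 700 uM copper sulfate induction at ambient temperature.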
Six1-Eya2 inh – blocks human Six1 binding to Eya2 | Q15475+O00167 | AlphaScreen GST-Six1/His-Eya2 binding, biochemical; stronger effect = lower value | activity change, % (no concentration beside the values) | 0.56% of 360,000 active | AID 651725; in the data active = activity change below about -65%; inconclusive = mostly about -30% to -63%
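AlphaScreen luminescence read after one hour at 37 °C in darkness. Pin-transferred compounds met GST-Six1 and His-Eya2 protein (5X stock 250 nM/500 nM) plus glutathione donor and Ni-chelate acceptor beads (5X, 50 ug/mL).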
CtBP-E1A blk – blocks the CtBP interaction with E1A. AlphaScreen GST-E1A/His-CtBP binding, 1536-well; stronger effect = lower value. activity change, % (no concentration beside the values). 0.49% of 340,000 active; in the data active = activity change below about -65%; inconclusive = mostly about -30% to -63%
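In 5 uL wells, 23 nL compound meets equimolar GST-E1A and His-CtBP (5X stock 125 nM each) for 2 h, 37 °C. Beads (5X, 50 ug/mL) then 1 h, 37 °C, dark.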
PKM2 activator – PKM2 (human) enzyme activation | P14618 | 0.34% of 260,000 active | purified PKM2, Kinase-Glo ATP luminescence, activation; response scale: 0% is enzyme alone, no compound | Potency, µM (titrated, usually from 57.5 µM), for the others: at the highest dose activation, actives largely listed as activators | AID 1631; note: potency is the fitted concentration of half-maximal effect; nearly all actives have a fitted effect of over 55% in size
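hPK-M2, >95% pure; 0.1 mM ADP / 0.5 mM PEP final; imidazole pH7.2 buffer w/ 7 mM MgCl2, 50 mM KCl; 1 h RT; Kinase-Glo lum. Intermediate enzyme activity for dual inhibitor/activator qHTS.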
VP16 counter – counter-screen for ROR gamma inhibitors: Gal4-VP16 reporter; 3.5% of 310,000 active; AID 2546; Drosophila S2 Gal4-VP16 UAS-luciferase, luminescence, 20 h; Potency, µM (top dose mostly 53.6 µM), for inactives: at the highest dose activity, negative = inhibition, hits mostly inhibitors;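 note: Gal4-VP16 expression switched on by copper sulfate through the metallothionein promoter; potency is the fitted concentration of half-maximal effect; nearly all actives have a fitted effect of over 50% in size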
* hit, by the source's call; ? = inconclusive; / = no result shown. Hits are enriched below; roughly 5.6% of the tested compounds scored in any of these assays. Unless noted, calls come from the whole dose curve; as a rule, active = well fitted curve in the direction sought with a large enough effect; inconclusive = small, poorly fitted or top-dose-only effect, or another doubt; inactive = no such curve, though single readings can be large; an effect the other way counts as inactive or inconclusive. % is set by controls: 0 for no effect and ±100 for the full control effect.

SMILES	RORg inh	Six1-Eya2 inh	CtBP-E1A blk	PKM2 activator	VP16 counter
C=CCN(CC=C)Cc1c(C)[nH]c2c(C)c(C)ccc2c1=O	?	1	0	-4%	13µM*
COc1cc(/C=N/NC(=O)c2ccncc2)ccc1OC(=O)c1cccc(Br)c1	-28%	-4	-8	/	-22%
c1ccc(-c2nc3ccccn3c2NCc2ccc3c(c2)OCO3)cc1	10µM*	-8	-1	2%	-6%
CCN(C(=S)NC(=O)C1CC1)c1ccccc1	?	-7	1	0%	?
CCCCCCCCCCCCCCCCCCCCCC(=O)Nc1ccn([C@@H]2O[C@H](CO)[C@@H](O)[C@@H]2O)c(=O)n1	4%	/	/	/	-22%
CCc1nc(SCC(=O)O)c2c3c(sc2n1)COC(C)(C)C3	29%	14	-17	/	1%
Brc1ccc(Cn2c(-c3cncs3)nc3ccccc32)cc1	?	-3	-1	3%	6.3µM*
Cc1cccc(/C(N)=N/OC(=O)c2ccc(Br)o2)c1	13µM*	4	14	-14%	?
N/C(=N\OCc1ccc([N+](=O)[O-])cc1)c1ccccn1	1.6µM*	-18	4	-30%	2.5µM*
CCc1cc(-c2n[nH]c(=S)n2-c2cccc(C)c2)cs1	0.32µM*	-1	-7	5%	0.56µM*
C=C1C(c2ccc(C)cc2)=CCc2cc(C)cc(C)c21	-24%	/	/	/	6%
Nc1ccccc1Nc1ccccc1	13µM*	?	?	3%	-12%
COc1ccccc1-c1nnc(Nc2nc3c(OC)cccc3s2)o1	1.6µM*	3	-5	-5%	?
NC(=S)N/N=C/c1ncc(C(F)(F)F)cc1Cl	0.63µM*	-85*	-85*	7%	0.5µM*
O=C(COc1nsnc1N1CCOCC1)N/N=C/c1ccccc1O	0.71µM*	-90*	-6	-15%	3.2µM*
COc1cc2c(cc1OC)C(=Cc1ccc(N(C)C)cc1)C=C2	/	-71*	-78*	/	/
CCCc1cc(=O)[nH]c(SCC(=O)c2cc(C)n(-c3cc(C)on3)c2C)n1	25%	3	-3	-22%	4%
CCOc1ccc(-c2cn3ccccc3n2)cc1	6.3µM*	-7	-8	-59%	?
NC(=S)N/N=C/c1ccc(OC(=O)c2cccnc2)cc1	-43%	-4	7	/	9%
CC(C)CNC(=S)NNC(=O)c1csc2ccccc12	-24%	-7	-16	-2%	-13%
Cc1[nH]n(-c2ccccc2)c(=O)c1N=Nc1ccccc1C(=O)N1CCOCC1	?	-11	-2	-6%	10%
S=C(NCC1CCCO1)Nc1cc(Cl)c(Cl)cc1Cl (stereo unspecified)	3.2µM*	14	0	5%	18µM*
Cc1nc2cc(-c3ccccc3)sc2c(=O)n1N	0.71µM*	2	0	-105%	1.6µM*
Cc1ccc2c(c1)N(CC(=O)N1CCCC1)C(=O)c1cccnc1O2	-19%	-3	7	/	-15%
O=C(NC1CCCN(Cc2ccccc2F)C1)c1cccs1 (stereo unspecified)	15%	3	/	/	-9%
Cc1ccc(-c2nc(C(Cl)Cl)c3ccccc3n2)cc1	?	-2	-2	-1%	8.9µM*
C/C(=N\NC(=S)Nc1cccc(C)c1)c1ccco1	?	-18	-17	-9%	-27%
CC(c1ccc(F)cc1)n1c(-c2cccs2)n[nH]c1=S (stereo unspecified)	2.8µM*	2	0	1%	10µM*
CCc1c(C)c(C#N)c2nc3ccccc3n2c1Cl	2.8µM*	/	/	-19%	7%
CC1(C)CC(NC(=O)c2cccc(S(=O)(=O)N(Cc3ccccc3)c3ccccc3)c2)CC(C)(C)N1	/	-2	-15	/	/
